According to PubChem BioAssay (Tox21):
Values joined by “and” are separate entries in the source; they are usually repeats but may differ in a detail not shown here. Equal values may be shown once. Records with an inconclusive call do not appear. Entries that show only a call come without a potency. Some structures have more than one record in an assay (separate samples or runs), and their calls can disagree. Active and inactive are the calls of the source. Calls come from the whole dose curve.

target: 5-hydroxytryptamine receptor 2A (Homo sapiens) (UniProt P28223); assay: 5-hydroxytryptamine receptor 2A (HTR2A) small molecule agonists, cell-based qHTS assay (AID 1963587); conditions: HTR2A-CHO cells, calcium flux fluorescence, agonist mode; series mostly up to 76.8 µM; note: nearly all actives have a fitted effect of over 30% in size
Sequence (P28223 whole entry, looked up): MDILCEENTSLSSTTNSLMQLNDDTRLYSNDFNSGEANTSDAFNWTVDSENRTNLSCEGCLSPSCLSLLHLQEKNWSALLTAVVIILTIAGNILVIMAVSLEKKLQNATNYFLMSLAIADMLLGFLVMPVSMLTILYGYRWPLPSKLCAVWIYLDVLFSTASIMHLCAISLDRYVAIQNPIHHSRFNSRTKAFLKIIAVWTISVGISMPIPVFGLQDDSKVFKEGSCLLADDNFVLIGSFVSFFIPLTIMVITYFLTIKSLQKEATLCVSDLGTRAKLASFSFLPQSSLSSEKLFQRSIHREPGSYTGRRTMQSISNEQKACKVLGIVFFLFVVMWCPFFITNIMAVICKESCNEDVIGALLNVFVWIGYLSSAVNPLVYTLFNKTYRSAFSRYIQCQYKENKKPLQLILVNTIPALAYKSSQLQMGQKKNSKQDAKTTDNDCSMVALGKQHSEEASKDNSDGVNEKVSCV
Excerpt: National Center for Advancing Translational Sciences [NCATS]
Division of Preclinical Innovation [DPI]
U.S. Environmental Protection Agency [EPA]
National Institutes of Environmental Health Sciences [NIEHS]
National Toxicology Program [NTP]
U.S. Food and Drug Administration [FDA]
The HTR2A receptor is a subtype of the 5-HT2 receptor that belongs to the serotonin receptor family and is a G protein-coupled receptor (GPCR). The HTR2A-CHO cell line stably expressing human 5-hydroxytryptamine receptor 2A (HTR2A) can be used for screening agonists of interactions between 5-HT2 and its ligands. The HTR2A-CHO calcium flux assay is a homogeneous fluorescence-based assay for detecting the intracellular calcium level using FDSS kinetic plate reader system.
HTR2A-CHO cells were dispensed at 2000 cells/3uL/well in 1536-well black-clear bottom plates using a Multidrop Dispenser. After the assay plates were incubated at a 37 C/5% CO2 incubator for 18 h, 3 uL of Dye Loading Buffer was transferred to the assay plate by a Flying Reagent Dispenser. The assay plates were incubated at 37 C for 1h. For agonist mode, 23 nL of compounds dissolved in DMSO, positive controls or DMSO only was transferred to the assay plate by a pin tool. The fluorescence intensity in the plates was measured using FDSS 7000EX kinetic plate reader for 2 min at 1 sec intervals.
Potency is the fitted concentration of half-maximal effect.

| Compound | Potency |
| --- | --- |
| CC1=CCC(=O)O1 | inactive |
| Nc1ccc(NCCO)c([N+](=O)[O-])c1 | inactive |
| O=CC1CC1 | inactive |
| CC(C)(C)c1ccc(S)cc1 | inactive |
| CCC(CO)CO | inactive |
| Cc1ccc2ccccc2c1[N+](=O)[O-] | inactive |
| CCCCCCCCS(=O)(=O)Cl | inactive |
| CC(=O)O[C@@H]1CC2C3CCc4cc(OC(=O)c5ccccc5)ccc4C3CCC2(C)[C@H]1OC(C)=O (stereo not given in full) | inactive |
| O=S(=O)(O)CCCN1CCOCC1 | inactive |
| N#CC1(c2ccc(F)cc2)CCC(=O)CC1 | inactive |
| O=Nc1ccc(NO)cc1 | inactive |
| O=S(=O)(O)c1ccc2cc(O)c(S(=O)(=O)O)cc2c1 | inactive |
| CC(=O)CC(C)=O | inactive |
| Cc1ccc(O)c([N+](=O)[O-])c1 | inactive |
| CCCCCCOC(=O)CC | inactive |
| CC[C@]12CCCN3CCc4c(n(c5ccccc45)[C@@](O)(C(=O)OC)C1)[C@@H]32 | inactive |
| CC/C=C\CCOC(=O)CCCCC | inactive |
| COc1ccc(NC(C)=O)cc1 | inactive |
| CNCCO | inactive |
| CCNc1nc(N)nc(Cl)n1 | inactive |

| Compound | Potency |
| --- | --- |
| CCC(C)(O)CCC=C(C)C (stereo not given) | inactive |
| CC1=CC(=O)[C@H]2C[C@@H]1C2(C)C | inactive |
| O=C(O)c1cccnc1C(=O)O | inactive |
| CC(=O)C(C)O (stereo not given) | inactive |
| COC(=O)c1cc(Cl)ccc1OC | inactive |
| C/C=C/C(=O)CCCC | inactive |
| CC(C)OCCO | inactive |
| C=C(C)C(=O)NCCC[N+](C)(C)C | inactive |
| CCCCOCCCC | inactive |
| O=Nc1ccc(Nc2ccccc2)cc1 | 391 nM (active) |
| CCCc1ccc(N)cc1 | inactive |
| CCCC(C)CO (stereo not given) | inactive |
| COc1cc(/C=C/C(=O)O[C@H]2CC[C@]34C[C@]35CC[C@]3(C)[C@@H]([C@H](C)CCC=C(C)C)CC[C@@]3(C)[C@@H]5CC[C@H]4C2(C)C)ccc1O | inactive |
| NCCNCCN | inactive |
| CN(C)Cc1ccccc1O | inactive |
| CS(=O)(=O)c1ccc(Cl)cc1 | inactive |
| NCCc1ccc(O)c(O)c1 | inactive and 6.01 µM (active) |
| CCCCCCCCCCCCCCO | inactive |
| CCN(CC)S(=O)(=O)c1ccc(C(=O)O)cc1 | inactive |
| CC(C)c1ccc2c(C(C)C)cc(C(C)C)c(S(=O)(=O)O)c2c1 | inactive |
